Residue numbers refer to the chain shown, from its start.
Legend:
[1] = molecular target: T1, SALL4 ZFC4 R900W (HT-SELEX) (Mus musculus, UniProt Q8BX22 870-940, R900W); experiment: HT-SELEX; high values mean tight binding; settings: protein: recombinant; vector His6-GST; dsDNA, one strand shown
T1 sequence: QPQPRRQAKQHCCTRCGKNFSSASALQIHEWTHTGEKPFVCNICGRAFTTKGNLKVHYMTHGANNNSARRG
Outline: (§1)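 Residues 870–940 of mouse SALL4, forming zinc finger cluster 4, were expressed recombinantly, purified, and 1 µg was incubated with library DNA (1.5 µg first cycle, 200 ng later) in 100 µl of 10 mM Tris–HCl pH 7.5, 50 mM NaCl, poly(dI-dC) and DTT for 10 min at room temperature. Washed Ni2+ bead-captured complexes were PCR-amplified and reselected for up to 6 cycles in triplicate, and the products were sequenced on MiSeq and scanned for 6-mers. Binding signal is the fold change in each canonical k-mer's read fraction compared with the initial random library.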

[2] = molecular target: T2, SALL4 ZFC4 G921D (HT-SELEX) (Mus musculus, UniProt Q8BX22 870-940, G921D); experiment: HT-SELEX; high values mean tight binding; settings: protein: recombinant; vector His6-GST; dsDNA, one strand shown
T2 sequence: T1 sequence with W31R, G52D
Outline: as §1

Sequence	binding signal [1]	binding signal [2]
CGTGCC	0.121 ± 0.0106 fold-change vs cycle 0	0.246 ± 0.0768 fold-change vs cycle 0
CTGGCC	0.139 ± 0.00982 fold-change vs cycle 0	0.255 ± 0.0712 fold-change vs cycle 0
CTACGC	0.278 ± 0.0143 fold-change vs cycle 0	0.414 ± 0.0855 fold-change vs cycle 0
GCGGGA	0.149 ± 0.0162 fold-change vs cycle 0	0.256 ± 0.0688 fold-change vs cycle 0
GGCACA	0.256 ± 0.0249 fold-change vs cycle 0	0.414 ± 0.0716 fold-change vs cycle 0
ACGCAG	0.305 ± 0.0196 fold-change vs cycle 0	0.422 ± 0.0649 fold-change vs cycle 0
ACGGGC	0.131 ± 0.00526 fold-change vs cycle 0	0.241 ± 0.0805 fold-change vs cycle 0
GCGGCA	0.0597 ± 0.00711 fold-change vs cycle 0	0.158 ± 0.0724 fold-change vs cycle 0
CGGCCA	0.0795 ± 0.00952 fold-change vs cycle 0	0.19 ± 0.0619 fold-change vs cycle 0
GGCTCA	0.336 ± 0.00359 fold-change vs cycle 0	0.477 ± 0.0634 fold-change vs cycle 0
ACGAAT	1.26 ± 0.0589 fold-change vs cycle 0	1.24 ± 0.0791 fold-change vs cycle 0
CGGCTC	0.124 ± 0.00754 fold-change vs cycle 0	0.242 ± 0.0735 fold-change vs cycle 0
CCGCGG	0.0426 ± 0.00565 fold-change vs cycle 0	0.128 ± 0.0621 fold-change vs cycle 0
AGCTGC	0.284 ± 0.0104 fold-change vs cycle 0	0.414 ± 0.0709 fold-change vs cycle 0
GCATGC	0.3 ± 0.0114 fold-change vs cycle 0	0.437 ± 0.0507 fold-change vs cycle 0
CCCGCA	0.139 ± 0.0116 fold-change vs cycle 0	0.246 ± 0.066 fold-change vs cycle 0
CCGACG	0.143 ± 0.00739 fold-change vs cycle 0	0.255 ± 0.0634 fold-change vs cycle 0
CCCGGA	0.231 ± 0.0171 fold-change vs cycle 0	0.334 ± 0.0568 fold-change vs cycle 0
GGCGCA	0.0622 ± 0.0107 fold-change vs cycle 0	0.16 ± 0.0742 fold-change vs cycle 0
ACTGCC	0.333 ± 0.0151 fold-change vs cycle 0	0.469 ± 0.0726 fold-change vs cycle 0

Sequence	binding signal [1]	binding signal [2]
CCGGTC	0.202 ± 0.0231 fold-change vs cycle 0	0.315 ± 0.0731 fold-change vs cycle 0
CGCGGC	0.0238 ± 0.000376 fold-change vs cycle 0	0.0986 ± 0.055 fold-change vs cycle 0
AGCCAG	0.361 ± 0.0134 fold-change vs cycle 0	0.485 ± 0.0483 fold-change vs cycle 0
CCGCTC	0.151 ± 0.0178 fold-change vs cycle 0	0.273 ± 0.0659 fold-change vs cycle 0
CGTGGC	0.125 ± 0.0124 fold-change vs cycle 0	0.24 ± 0.0653 fold-change vs cycle 0
CACCGC	0.132 ± 0.00669 fold-change vs cycle 0	0.239 ± 0.0797 fold-change vs cycle 0
ACGCCG	0.0708 ± 0.0067 fold-change vs cycle 0	0.183 ± 0.0752 fold-change vs cycle 0
AGGCAC	0.34 ± 0.0246 fold-change vs cycle 0	0.486 ± 0.0565 fold-change vs cycle 0
GTGGCA	0.276 ± 0.00829 fold-change vs cycle 0	0.424 ± 0.0569 fold-change vs cycle 0
CCCCGC	0.0783 ± 0.012 fold-change vs cycle 0	0.179 ± 0.0709 fold-change vs cycle 0
GCCGAA	0.189 ± 0.0081 fold-change vs cycle 0	0.319 ± 0.0704 fold-change vs cycle 0
CTTGGC	0.308 ± 0.0227 fold-change vs cycle 0	0.45 ± 0.0809 fold-change vs cycle 0
GGCTGA	0.349 ± 0.0304 fold-change vs cycle 0	0.483 ± 0.072 fold-change vs cycle 0
ACGTGC	0.314 ± 0.00898 fold-change vs cycle 0	0.439 ± 0.0607 fold-change vs cycle 0
ACCCCG	0.242 ± 0.00886 fold-change vs cycle 0	0.353 ± 0.0765 fold-change vs cycle 0
GCGTGA	0.325 ± 0.00871 fold-change vs cycle 0	0.455 ± 0.056 fold-change vs cycle 0
ACCGCC	0.117 ± 0.0115 fold-change vs cycle 0	0.235 ± 0.0718 fold-change vs cycle 0
CCCCCC	0.217 ± 0.0203 fold-change vs cycle 0	0.314 ± 0.0628 fold-change vs cycle 0
ACTCGC	0.3364 ± 0.000841 fold-change vs cycle 0	0.463 ± 0.0712 fold-change vs cycle 0
GCTCCC	0.239 ± 0.0043 fold-change vs cycle 0	0.357 ± 0.0785 fold-change vs cycle 0

Sequence	binding signal [1]	binding signal [2]
ACGGCC	0.0993 ± 0.00797 fold-change vs cycle 0	0.206 ± 0.0649 fold-change vs cycle 0
AGCCCG	0.14 ± 0.0115 fold-change vs cycle 0	0.253 ± 0.0774 fold-change vs cycle 0
CCGAGC	0.158 ± 0.00799 fold-change vs cycle 0	0.273 ± 0.0808 fold-change vs cycle 0
CAGCCC	0.16 ± 0.0179 fold-change vs cycle 0	0.287 ± 0.0742 fold-change vs cycle 0
AACCGC	0.258 ± 0.0187 fold-change vs cycle 0	0.396 ± 0.0835 fold-change vs cycle 0
CTGCGC	0.08 ± 0.0196 fold-change vs cycle 0	0.173 ± 0.0775 fold-change vs cycle 0
GGCCGA	0.0868 ± 0.00648 fold-change vs cycle 0	0.196 ± 0.0603 fold-change vs cycle 0
CCACCC	0.298 ± 0.0277 fold-change vs cycle 0	0.395 ± 0.0676 fold-change vs cycle 0
CATCGC	0.317 ± 0.0166 fold-change vs cycle 0	0.45 ± 0.0668 fold-change vs cycle 0
CTGCCA	0.304 ± 0.0171 fold-change vs cycle 0	0.451 ± 0.0863 fold-change vs cycle 0
CGAACG	0.36 ± 0.0176 fold-change vs cycle 0	0.474 ± 0.087 fold-change vs cycle 0
CCGGAC	0.195 ± 0.02 fold-change vs cycle 0	0.305 ± 0.0661 fold-change vs cycle 0
GGCCTA	0.299 ± 0.00892 fold-change vs cycle 0	0.443 ± 0.0788 fold-change vs cycle 0
AAGGGC	0.343 ± 0.00573 fold-change vs cycle 0	0.488 ± 0.064 fold-change vs cycle 0
CGATGC	0.312 ± 0.0118 fold-change vs cycle 0	0.454 ± 0.0801 fold-change vs cycle 0
GAGCCC	0.184 ± 0.0121 fold-change vs cycle 0	0.331 ± 0.0823 fold-change vs cycle 0
GTGCCA	0.266 ± 0.0277 fold-change vs cycle 0	0.416 ± 0.0672 fold-change vs cycle 0
CCCGCG	0.0543 ± 0.006 fold-change vs cycle 0	0.134 ± 0.057 fold-change vs cycle 0
ATCGCC	0.24 ± 0.00657 fold-change vs cycle 0	0.401 ± 0.088 fold-change vs cycle 0
GCGCGC	0.0165 ± 0.00409 fold-change vs cycle 0	0.0747 ± 0.0529 fold-change vs cycle 0

— publication PMC9838217, “Structure of SALL4 zinc finger domain reveals link between AT-rich DNA binding and Okihiro syndrome”
